Several values for one entry are separate records, joined by “and”; a condition that tells them apart may be missing. Equal entries are not always repeated. Results filed as inconclusive are left out. Where a call stands in place of a potency, no number is given. The source holds several records for some structures; these can differ, active in one and inactive in another. Activity calls are given as the source filed them. Unless noted, calls follow the shape of the dose curve; as a rule, active = well fitted curve in the direction sought with a large enough effect in the repeat runs; inconclusive = weak or mixed curves; inactive = no such curve, though single readings can be large; an effect the other way counts as inactive or inconclusive.
Assays:
[1] = qHTS assay to identify small molecule antagonists of the glucocorticoid receptor (GR) signaling pathway - cell viability counter screen (AID 720693); also: nearly all actives have a fitted effect of over 55% in size; also: potency is read from the fitted curve at half-maximal effect
[2] = qHTS assay for identifying genotoxic compounds that show differential cytotoxicity against isogenic chicken DT40 cell lines with known DNA damage response pathways - wild type cell line (AID 743012); also: nearly all actives have a fitted effect of over 60% in size; also: potency is read from the fitted curve at half-maximal effect
Procedure, shortened: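 Endpoint: CellTiter-Glo luminescence, 30 min RT. Cells: wild type DT40, 300/well. Exposure: compounds in DMSO, 40 h, 37 C/5% CO2, after ~0.5 h pre-incubation.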

[3] = qHTS assay for identifying genotoxic compounds that show differential cytotoxicity against isogenic chicken DT40 cell lines with known DNA damage response pathways - Rev3 mutant cell line (AID 743014); also: nearly all actives have a fitted effect of over 55% in size; also: potency is read from the fitted curve at half-maximal effect
[4] = qHTS assay for identifying genotoxic compounds that show differential cytotoxicity against isogenic chicken DT40 cell lines with known DNA damage response pathways - Rad54/Ku70 mutant cell line (AID 743015); also: nearly all actives have a fitted effect of over 60% in size; also: potency is read from the fitted curve at half-maximal effect
[5] = qHTS assay to identify small molecule antagonists of the androgen receptor (AR) signaling pathway - cell viability counter screen (AID 743033; also: nearly all actives have a fitted effect of over 45% in size)
[6] = qHTS assay to identify small molecule antagonists of the androgen receptor (AR) signaling pathway using the MDA cell line - cell viability counter screen (AID 743041; also: nearly all actives have a fitted effect of over 45% in size; also: potency is read from the fitted curve at half-maximal effect)
Procedure, shortened: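 In this qHTS counter assay, fluorescence intensity after CellTiter-Fluor addition indicated viability of MDA-kb2 AR-luc cells given compounds and R1881 for 16 h at 37C.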

[7] = qHTS assay to identify small molecule antagonists of the thyroid receptor (TR) signaling pathway - cell viability counter screen (AID 743064); also: nearly all actives have a fitted effect of over 50% in size; also: potency is read from the fitted curve at half-maximal effect
Procedure, shortened: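 GH3.TRE-Luc rat pituitary cells carrying a TRE-luciferase reporter were treated with compound plus 1 nM T3 (final) for 23.5 h at 37 °C. Viability was then read in the same wells by CellTiter-Fluor fluorescence after a further 30 min.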

[8] = test system: thyroid hormone receptor (rat, GH3 cells); test: qHTS assay to identify small molecule agonists of the thyroid receptor (TR) signaling pathway (AID 743066; calls by dose curve; also: potency is read from the fitted curve at half-maximal effect)
[9] = molecular target: Estrogen receptor (Homo sapiens) (UniProt P03372); test: qHTS assay to identify small molecule antagonists of the estrogen receptor alpha (ER-alpha) signaling pathway (AID 743069; active = well fitted curve in the direction sought with a large enough effect in the signal ratio in the repeat runs, not every such curve was filed as active; the % refers to the signal ratio)
Procedure, shortened: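 A 17beta-estradiol challenge was applied right after compound transfer to ER-alpha-UAS-bla HEK293 cells previously kept in charcoal-stripped serum. Plates stood 18 hr at 37C and 5% CO2; fluorescence was read following 2 hr FRET substrate loading at room temperature.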

[10] = qHTS assay to identify small molecule antagonists of the estrogen receptor alpha (ER-alpha) signaling pathway - cell viability counter screen (AID 743074; calls by dose curve;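 also: HEK293 cells carrying ER-alpha-UAS-bla reporter stimulated with 17beta-estradiol; nearly all actives have a fitted effect of over 45% in size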)
[11] = molecular target: Estrogen receptor (Homo sapiens) (UniProt P03372); test: qHTS assay to identify small molecule agonists of the estrogen receptor alpha (ER-alpha) signaling pathway (AID 743075; calls by dose curve)
[12] = molecular target: Estrogen receptor (Homo sapiens) (UniProt P03372); test: qHTS assay to identify small molecule agonists of the estrogen receptor alpha (ER-alpha) signaling pathway using the BG1 cell line (AID 743079); also: nearly all actives have a fitted effect of over 20% in size; also: potency is read from the fitted curve at half-maximal effect
[13] = qHTS assay to identify small molecule antagonists of the estrogen receptor alpha (ER-alpha) signaling pathway using the BG1 cell line (AID 743080; calls by dose curve;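 also: BG1 cells stimulated with 17beta-estradiol alongside compound; nearly all actives have a fitted effect of over 25% in size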); conditions: BG1Luc4E2 ERE-luciferase antagonist mode, luminescence; activity change, negative = inhibition: at 70.3 µM (top of the series)
Procedure, shortened: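 Luminescence from a 4×ERE-luciferase reporter in BG1-Luc-4E2 cells served as read-out. Cells, pre-cultured 5 days in stripped-serum phenol-red-free medium, were exposed to compound with 17beta-estradiol co-stimulation for 21.5 h at 37 C.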

[14] = qHTS assay to identify small molecule antagonists of the estrogen receptor alpha (ER-alpha) signaling pathway using the BG1 cell line - cell viability counter screen (AID 743081);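 also: compound given together with 17beta-estradiol as the ER stimulus; nearly all actives have a fitted effect of over 45% in size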; also: potency is read from the fitted curve at half-maximal effect
Aromatase (Homo sapiens) = Aromatase (Homo sapiens) (UniProt P11511); test: qHTS assay to identify aromatase inhibitors (AID 743083); also: nearly all actives have a fitted effect of over 55% in size
[15] = qHTS assay to identify aromatase inhibitors - cell viability counter screen (AID 743084);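 also: cells stimulated with testosterone during compound exposure; nearly all actives have a fitted effect of over 55% in size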; also: potency is read from the fitted curve at half-maximal effect
[16] = qHTS assay to identify small molecule antagonists of the thyroid receptor (TR) signaling pathway (AID 743065); also: nearly all actives have a fitted effect of over 55% in size; also: potency is read from the fitted curve at half-maximal effect
Procedure, shortened: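 GH3.TRE-Luc rat pituitary cells carrying two TR response elements driving luciferase were plated for 4 h, given compound plus 1 nM T3 (final), and incubated 23.5 h at 37 C. ONE-Glo luminescence measured reporter inhibition; CellTiter-Fluor fluorescence tracked cytotoxicity.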

[17] = molecular target: Androgen receptor (Homo sapiens) (UniProt P10275); test: qHTS assay to identify small molecule antagonists of the androgen receptor (AR) signaling pathway (AID 743035; active = well fitted inhibition curve with a large enough effect in the signal ratio in the repeat runs, not every such curve was filed as active; the % refers to the signal ratio)
Procedure, shortened: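 R1881 agonist challenge of a HEK293 UAS-beta-lactamase AR reporter line in the presence of compound (16 h, 37C); signal taken as FRET fluorescence after 2 h with LiveBLAzer B/G substrate at room temperature.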

[18] = molecular target: Androgen receptor (Homo sapiens) (UniProt P10275); test: qHTS assay to identify small molecule agonists of the androgen receptor (AR) signaling pathway (AID 743036; active = well fitted activation curve with a large enough effect in the signal ratio in the repeat runs, with a control signal flat, not every such curve was filed as active; the % refers to the signal ratio)
Procedure, shortened: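 HEK293 cells stably carrying a UAS-driven beta-lactamase reporter (GeneBLAzer AR-UAS-bla-GripTite) were plated at 2,000 cells/well, rested 4 h at 37C, then exposed to compounds in DMSO for 16 h. LiveBLAzer B/G FRET substrate was added for 2 h at room temperature; fluorescence read.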

[19] = molecular target: Androgen receptor (Homo sapiens) (UniProt P10275); test: qHTS assay to identify small molecule antagonists of the androgen receptor (AR) signaling pathway using the MDA cell line (AID 743042; also: nearly all actives have a fitted effect of over 55% in size)
Procedure, shortened: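 MDA-kb2 cells (human breast carcinoma, stably carrying an MMTV-luciferase reporter responsive to AR and GR) were plated at 3,000 cells/well and preincubated 5 hr at 37C, then given compound plus R1881 agonist for 16 h. ONE-Glo luminescence was read.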

Aromatase (Homo sapiens), sequence (P11511 whole entry, looked up): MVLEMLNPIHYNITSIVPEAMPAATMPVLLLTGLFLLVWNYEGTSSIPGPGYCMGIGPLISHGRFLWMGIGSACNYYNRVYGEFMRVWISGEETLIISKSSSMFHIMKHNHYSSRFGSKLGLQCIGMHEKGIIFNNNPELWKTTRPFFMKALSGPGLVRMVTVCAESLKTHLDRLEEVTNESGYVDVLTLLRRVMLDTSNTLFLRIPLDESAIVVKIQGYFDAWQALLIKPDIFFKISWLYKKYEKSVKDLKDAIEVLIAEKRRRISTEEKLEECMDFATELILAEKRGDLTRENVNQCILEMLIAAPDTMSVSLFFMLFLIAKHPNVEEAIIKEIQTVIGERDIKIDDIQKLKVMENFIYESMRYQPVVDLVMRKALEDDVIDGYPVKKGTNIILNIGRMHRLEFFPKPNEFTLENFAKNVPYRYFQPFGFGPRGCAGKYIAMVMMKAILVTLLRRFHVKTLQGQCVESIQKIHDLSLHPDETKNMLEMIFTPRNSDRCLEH
Estrogen receptor (Homo sapiens), sequence (P03372 whole entry, looked up): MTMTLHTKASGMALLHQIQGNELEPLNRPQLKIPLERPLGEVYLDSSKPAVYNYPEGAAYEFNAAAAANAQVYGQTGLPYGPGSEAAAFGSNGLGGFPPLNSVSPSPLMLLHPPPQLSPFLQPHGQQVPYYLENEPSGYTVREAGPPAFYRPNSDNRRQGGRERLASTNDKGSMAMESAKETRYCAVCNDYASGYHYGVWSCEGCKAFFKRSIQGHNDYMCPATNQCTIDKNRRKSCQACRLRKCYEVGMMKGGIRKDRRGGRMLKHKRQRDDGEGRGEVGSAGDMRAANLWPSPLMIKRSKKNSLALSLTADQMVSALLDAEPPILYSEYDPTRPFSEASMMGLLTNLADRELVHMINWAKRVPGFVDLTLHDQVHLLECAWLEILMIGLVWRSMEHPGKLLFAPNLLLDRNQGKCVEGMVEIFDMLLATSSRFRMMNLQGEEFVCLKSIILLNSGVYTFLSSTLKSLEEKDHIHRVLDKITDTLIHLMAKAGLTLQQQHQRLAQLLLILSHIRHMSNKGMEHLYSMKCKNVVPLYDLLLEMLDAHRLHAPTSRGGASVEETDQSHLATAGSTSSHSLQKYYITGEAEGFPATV
Androgen receptor (Homo sapiens), sequence (P10275 whole entry, looked up): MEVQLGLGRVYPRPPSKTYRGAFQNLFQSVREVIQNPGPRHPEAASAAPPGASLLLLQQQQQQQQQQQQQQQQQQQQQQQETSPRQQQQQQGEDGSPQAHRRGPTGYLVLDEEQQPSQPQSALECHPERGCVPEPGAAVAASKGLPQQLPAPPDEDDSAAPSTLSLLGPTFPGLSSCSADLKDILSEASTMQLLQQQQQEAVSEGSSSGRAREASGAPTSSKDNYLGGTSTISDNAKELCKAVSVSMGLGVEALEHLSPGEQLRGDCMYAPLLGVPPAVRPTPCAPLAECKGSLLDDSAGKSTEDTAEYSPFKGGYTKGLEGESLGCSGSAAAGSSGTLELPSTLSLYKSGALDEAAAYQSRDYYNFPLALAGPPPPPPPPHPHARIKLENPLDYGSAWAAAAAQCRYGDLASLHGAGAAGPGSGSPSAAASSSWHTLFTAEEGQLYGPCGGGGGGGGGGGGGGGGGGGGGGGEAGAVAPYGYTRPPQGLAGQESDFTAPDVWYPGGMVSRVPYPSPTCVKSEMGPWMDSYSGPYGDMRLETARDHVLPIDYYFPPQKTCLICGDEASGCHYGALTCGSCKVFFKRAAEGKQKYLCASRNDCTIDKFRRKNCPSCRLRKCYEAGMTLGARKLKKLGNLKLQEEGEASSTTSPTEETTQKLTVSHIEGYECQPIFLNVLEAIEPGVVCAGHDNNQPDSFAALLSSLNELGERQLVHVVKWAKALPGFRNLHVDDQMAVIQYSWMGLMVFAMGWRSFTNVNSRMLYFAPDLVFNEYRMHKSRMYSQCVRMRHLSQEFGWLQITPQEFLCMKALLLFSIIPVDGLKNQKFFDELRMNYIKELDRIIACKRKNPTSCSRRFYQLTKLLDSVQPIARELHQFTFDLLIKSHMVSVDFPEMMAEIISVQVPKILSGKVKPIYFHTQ

| SMILES | Potency [1] | Potency [2] | Potency [3] | Potency [4] | Potency [5] | Potency [6] | Potency [7] | Potency [8] | Potency [9] | Potency [10] | Potency [11] | Potency [12] | Potency [13] | Potency [14] | Potency (Aromatase (Homo sapiens)) | Potency [15] | Potency [16] | Potency [17] | outcome [18] | Potency [19] |
| --- | --- | --- | --- | --- | --- | --- | --- | --- | --- | --- | --- | --- | --- | --- | --- | --- | --- | --- | --- | --- |
| CC(=O)CCC(=O)O | inactive | inactive | inactive | inactive | inactive | inactive | inactive | inactive | inactive | inactive | inactive | 15 µM (active) and inactive | inactive | inactive | inactive | inactive |  |  |  |  |
| Cc1cc(C)nc(NS(=O)(=O)c2ccc(N)cc2)n1 | inactive | inactive | inactive | inactive | inactive | inactive | inactive | inactive and 69.4 µM (active) |  | inactive |  |  |  | inactive | inactive | inactive | inactive |  |  |  |
| CCCc1cc(=O)[nH]c(=S)[nH]1 | inactive | inactive | inactive and 61.1 µM (active) | inactive and 54.5 µM (active) | inactive | inactive | inactive | inactive | inactive | inactive | inactive | 26.6 µM (active) and inactive | inactive | inactive | inactive | inactive | inactive |  |  |  |
| Cc1cn([C@H]2C=C[C@@H](CO)O2)c(=O)[nH]c1=O | inactive | inactive | inactive | inactive | inactive | inactive | inactive | inactive |  | inactive |  |  |  | inactive | inactive | inactive | inactive |  |  |  |
| C/C=C/C=C/C(=O)O | inactive | inactive and 61.1 µM (active) | inactive | inactive and 61.1 µM (active) | inactive | inactive | inactive | inactive |  | inactive |  |  |  | inactive | inactive | inactive | inactive |  |  |  |
| CCCCC1(COC(=O)CCC(=O)O)C(=O)N(c2ccccc2)N(c2ccccc2)C1=O | inactive |  | inactive | inactive | inactive | inactive | inactive | inactive | inactive | inactive | inactive | inactive | inactive | inactive | inactive | inactive | inactive | inactive | inactive | inactive |
| O=C1NS(=O)(=O)c2ccccc21 | inactive | inactive | inactive | inactive | inactive | inactive | inactive |  |  | inactive |  |  |  | inactive | inactive | inactive |  |  |  |  |
| Cc1c(C(=O)O)c(O)cc2c1C(=O)c1c(O)c([C@@H]3O[C@H](CO)[C@@H](O)[C@H](O)[C@H]3O)c(O)c(O)c1C2=O | inactive |  | inactive and 59.6 µM (active) and 54.5 µM (active) | 53.1 µM (active) and 48.6 µM (active) | inactive | 59.6 µM (active) and 27.3 µM (active) | 13.3 µM (active) and 59.6 µM (active) and 61.1 µM (active) | inactive | inactive | inactive | inactive | inactive |  | 18.8 µM (active) and 29.9 µM (active) and 27.3 µM (active) |  | 29.8 µM (active) and 13.3 µM (active) and 24.3 µM (active) |  |  |  |  |
| C=C1CC[C@H](O)C/C1=C\C=C1/CCC[C@]2(C)[C@@H]([C@H](C)CCCC(C)C)CC[C@@H]12 | 54.4 µM (active) |  | 26.6 µM (active) and 24.1 µM (active) | 13.3 µM (active) and 15.2 µM (active) | inactive | inactive | 26.6 µM (active) and 48.1 µM (active) |  |  | inactive | inactive | inactive | inactive | inactive | inactive | inactive | 21.1 µM (active) and 30.4 µM (active) |  |  |  |
| CNNCc1ccc(C(=O)NC(C)C)cc1 | inactive |  | inactive | inactive | inactive | inactive | inactive | inactive |  | inactive |  |  |  | inactive | inactive | inactive | inactive |  |  |  |
| CC(=O)CC(c1ccccc1)c1c(O)c2ccccc2oc1=O (configuration not stated) | inactive |  | inactive | inactive | inactive | inactive | inactive | inactive |  | inactive |  |  |  | inactive |  |  | inactive |  |  |  |
| C=C(C)C(=O)OCC(C)O (configuration not stated) | inactive |  | inactive | inactive | inactive | inactive | inactive | inactive | inactive | inactive | inactive | inactive | inactive | inactive | inactive | inactive | inactive |  |  |  |

From PubChem BioAssay (Tox21)
